Compound activity (PubChem)
An excerpt weighted towards active compounds, which were near 21% of everything screened.
Sm TGR inh = S. mansoni TGR enzyme inhibition. Q962Y6. purified TGR, DTNB reduction, TNB absorbance 405 nm. Potency, µM (top dose mostly 114 µM), usual class: inhibitors. actives 3% (n = 360,000). AID 485364; further: nearly all actives have a fitted effect of over 60% in size
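First, TGR (20 nM dispensed) and NADPH were mixed with compound. Second, a 15 min room-temperature incubation followed. Third, further NADPH and then DTNB were added to start the reaction. Finally, TNB absorbance was monitored kinetically.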
CHX counter = counter-screen for Shiga toxin inhibitors: cycloheximide protein synthesis inhibition. cell reporter, cycloheximide protein synthesis inhibition counterscreen. max response, %. actives 12% (n = 300,000). AID 2314; in the data active means max response mostly above about 13%, no sharp cut-off; inactive means mostly below about 14%; further: read at 38.3 µM for the half of the compounds with a filed dose
Pf growth 48h = inhibits P. falciparum growth in the first generation, 48 h. AID 504832. P. falciparum luciferase growth in erythrocytes, 48 h. actives 5.9% (n = 310,000). Potency, µM (top dose mostly 28.7 µM), most hits filed as inhibitors
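In quantitative HTS format, infected erythrocytes bearing luciferase-reporter parasites were treated for a single generation at 37 C. Luminescence after adding detection reagent served as the growth measure.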
Pf growth 96h = inhibits malaria parasite growth, 96 h; actives 6.9% (n = 320,000); P. falciparum luciferase reporter growth, 96 h; Potency, µM (doses to about 28.7 µM), most hits filed as inhibitors
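96 h incubation, 37 C, 5% CO2, of luciferase-reporter P. falciparum-infected RBCs (2% hematocrit, 0.05% parasitemia final) with test compounds; endpoint luminescence.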
NS1 function inh = blocks influenza NS1 protein function; Potency, µM (top dose mostly 46.1 µM); actives 0.4% (n = 270,000); AID 2326; calls by dose curve; further: actives are rising curves; nearly all actives have a fitted effect of over 50% in size
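A cell-based growth assay was used: compounds that relieve NS1-induced slow growth of budding yeast raise OD600. Assay medium was yeast nitrogen base with ammonium sulphate and -URA supplement, pH 6.0, with 2% galactose.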
Shiga inhibitor = inhibitors of Shiga toxin in Vero cells | actives 9.2% (n = 290,000) | inhibition, % at 38.7 µM | AID 2315 | Vero cells, Shiga toxin protein synthesis inhibition reporter; in the data active means inhibition mostly above about 28%, no sharp cut-off; inactive means mostly below about 43%
NS1 inh valid = validation of influenza NS1 protein function inhibitors; activity change, negative = inhibition, % at 32.9 µM; 1,400 tested, under 10 active; shares compounds with NS1 function inh; AID 492980; influenza NS1 function cell assay, 15-point titration; calls by dose curve
Hits are given with their value; i = inactive; ? = inconclusive; nt = no result given; [ ] = dose if it differs, or a comment. Unless noted, the call rests on the fitted dose curve; in most records, active means well fitted curve in the direction sought with a large enough effect; inconclusive means small, poorly fitted or top-dose-only effect, or another doubt; inactive means no such curve, though single readings can be large; an effect the other way counts as inactive or inconclusive.

SMILES	Sm TGR inh	CHX counter	Pf growth 48h	Pf growth 96h	NS1 function inh	Shiga inhibitor	NS1 inh valid
Cc1nnc(NC(=O)c2ccco2)s1	i	i	i	i	i	i	nt
COc1cccc(C(=O)N2CCN=C2SCc2cccnc2)c1OC	i	i	nt	?	1.6µM	i	i
O=C(NNC(=S)NCc1ccco1)c1ccc(Cl)s1	i	i	i	?	i	i	nt
C[C@]12C=CC(=O)C=C1CCC1C2=CC[C@]2(C)[C@@H](C(=O)CN3CCN(c4cc(N5CCCC5)nc(N5CCCC5)n4)CC3)CC[C@@H]12 (some centres undefined)	nt	nt	nt	nt	35µM	nt	?
Nc1nc(-c2ccccc2)nn1C(=O)c1ccco1	i	i	i	i	nt	i	nt
CCOc1ccc(NC(=O)Cn2nc(CC)n3c(cc4sccc43)c2=O)cc1	i	nt	nt	nt	nt	nt	nt
COc1ccc(CC(=O)Nc2ccccc2N2CCCC2)cc1	i	i	?	?	i	i	nt
C/C(=N\OCC(=O)Nc1ccc(OC(F)(F)F)cc1)c1ccc2c(c1)OCCO2	i	i	i	?	i	i	nt
COc1ccc(-n2nc(C(=O)N3CCN(c4cccc(C)c4C)CC3)c3c4ccccc4n(C)c3c2=O)cc1Cl	i	nt	nt	nt	nt	nt	nt
CN(CC(=O)Nc1sccc1C#N)C1CCCCC1	i	i	i	i	7.9µM	i	i
Cc1cc(C(=O)Cn2nnc(-c3ccc(Cl)cc3)n2)c(C)n1CC1CCCO1 (centres undefined)	i	17	i	i[5.75 µM]	7.9µM	i	i
CCC1COCCS(=O)(=O)N1Cc1ccc(F)cc1 (centres undefined)	i	i	i	i	i	i	nt
OCCN(C=NC1=NN(c2cccc(C(F)(F)F)c2)CC1)CCO	i	i	i	i	i	i	nt
CC(C)[C@@]1(NC(=O)[C@@H]2C[C@@H]3c4cccc5[nH]cc(c45)C[C@H]3N(C)C2)O[C@@]2(O)C3CCCN3C(=O)[C@H](Cc3ccccc3)N2C1=O (some centres undefined)	nt	nt	nt	nt	5.6µM	nt	?
O=C1CN(C(=O)c2ccc(Br)o2)C(c2ccccc2)c2cc(Br)ccc2N1 (centres undefined)	i	i	nt	5.9µM	11µM	i	i
NC(=S)N/N=C1\CC(c2ccc3c(c2)OCCCO3)Oc2ccc(F)cc21 (centres undefined)	i	i	?	?	2µM	i	i
CCOc1ccc(C(=O)NCC(=O)OCCCC(=O)c2ccc(F)cc2)cc1OCC	i	nt	i	i	nt	nt	nt
CCCc1cc(=O)[nH]c(SCC(=O)N2CCCC2=O)n1	i	nt	?	i	nt	nt	nt
COc1ccc(NS(=O)(=O)c2ccc3c(c2)n(C)c(=O)c(=O)n3C)cc1Cl	i	nt	nt	nt	nt	nt	nt
COC(=O)CCCCC(=O)OC	i	nt	i	i	nt	nt	nt
Nc1ccc2nc(-c3ccc(O)cc3)sc2c1	i	nt	nt	nt	nt	nt	nt
O=C(CSc1nc2ccccc2c(=O)n1-c1ccc(F)cc1F)Nc1ccc2c(c1)CCC2	i	59	9.3µM	?	13µM	80	i
C[C@H]1c2cccc(O)c2C(O)=C2C(=O)[C@]3(O)C(O)=C(C(N)=O)C(=O)C(N(C)C)[C@@H]3[C@@H](O)C21 (some centres undefined)	nt	nt	nt	nt	7.1µM	nt	i
CCC(C)N(C(=O)COC(=O)c1[nH]c(C)c(C(C)=O)c1C)C1CCS(=O)(=O)C1 (centres undefined)	i	i	i	i	3.2µM	i	i
COc1cc(/C=C2/C(=O)N(c3ccc(Br)cc3)N=C2C)cc(OC)c1OC	i	i	i	i	11µM	i	i
SMILES	Sm TGR inh	CHX counter	Pf growth 48h	Pf growth 96h	NS1 function inh	Shiga inhibitor	NS1 inh valid
CCc1ccc(NC(=O)C(C)OC(=O)c2cccc(S(=O)(=O)N3CCc4ccccc4C3)c2)cc1 (centres undefined)	i	i	i	i	14µM	i	i
NC(=O)CNC(=O)c1ccc(Cl)cc1	i	i	i	i	i	i	nt
COc1cc(/C=C/C(=O)O)cc(S(=O)(=O)Nc2ccccc2Oc2ccccc2)c1OC	i	i	?	i	?	i	i
Cn1cc(CNC(=O)c2sc3cccc(Cl)c3c2Cl)cn1	i	i	i	i	i	i	nt
CC1=NN(Cc2cc(C(C)(C)C)c(O)c(C(C)(C)C)c2)C(=O)C1	i	i	i	i	14.1µM	i	?
CN(Cc1cccc(F)c1)C(=O)c1ccc(S(=O)(=O)C(F)F)cc1	i	i	i	i	2.82µM	i	i
Cc1ccc(CCN2C(Nc3ccccc3)=NC[C@@H]2C)cc1	i	nt	?	i	nt	nt	nt
COc1ccc(S(=O)(=O)N(CC(=O)NCc2ccncc2)c2ccc(C)cc2)cc1Br	i	i	i	i	i	i	nt
CCN(CC)C(=O)CSc1nc2ccccc2c(=O)n1-c1ccccc1OC	i	i	?	i	35.5µM	i	i
O=C(NC1CCN(c2ncccn2)CC1)c1c(F)cccc1F	i	i	i	i	i	i	nt
O=C(N/N=C/c1c[nH]c2ccccc12)c1cc(-c2ccc3ccccc3c2)n[nH]1	i	49	i	i	?	64	i
COc1ccc(C(c2c(NC(=O)c3ccccc3)sc(C)c2C)N2CCN(CCO)CC2)cc1 (centres undefined)	i	22	?	?	?	56	i
Cc1ccc(CSc2nnc(-c3ccccc3N)c(=O)[nH]2)cc1	i	i	nt	i	11µM	i	i
CCCCCC(=O)Nc1cccc(-c2nc3ncccc3o2)c1	i	i	?	nt	i	i	nt
Cc1cc([N+](=O)[O-])nn1CC(=O)c1ccccc1	i	i	i	i	i	i	nt
C=CCNC(=O)c1ccccc1NC(=O)Cc1ccccc1[N+](=O)[O-]	i	i	i	?	i	i	nt
O=C(Nc1nc2ccccc2s1)c1cccc(N2C(=O)CCC2=O)c1	i	i	i	i	i	i	nt
COc1ccc(C)cc1NC(=O)c1ccccc1NS(=O)(=O)c1cccc2cccnc12	i	i	i	i	i	i	nt
COc1ccc(NC(=O)CCN2CCC(C)CC2)cc1	i	i	i	i	i	i	nt
CCCCc1ccc(NC(=O)CSC2=C(C#N)C(c3ccco3)C3=C(CCCC3=O)N2)cc1 (centres undefined)	i	18.6	1.85µM	?	20µM	i	?
O=C(O)c1c2c(nc3ccccc13)-c1ccccc1CC2	i	i	i	i	i	i	nt
COc1ccc(CNC(=O)CCCCCn2c(SCC#N)nc3cc4c(cc3c2=O)OCO4)cc1	i	i	?	i	11µM	i	i
